Assay outcomes: PubChem BioAssay, several laboratories
GDH-TPI inh – GDH-TPI coupling enzyme inhibitors, primary screen, artefact control for M. tuberculosis FBA inhibitor project, biochemical, absorbance, full deck; hit rate 1.2% among 360,000; GDH-TPI coupled enzyme counterscreen, NADH absorbance; inhibition, % at 4.8 µM; in the data active = inhibition above about 30%;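 note: 0% = DMSO wells and 100% = wells lacking the enzyme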
PrPC surface inh – inhibitors of human cell surface prion protein PrPC, primary screen, cell-based, TR-FRET; Major prion protein (Homo sapiens), P04156; TR-FRET read-out; inhibition, % at 13.8 µM; hit rate 0.43% among 370,000; in the data active = inhibition above about 24%; note: 0% = median of the test wells and 100% = reference compound wells
FBA Mtb inh – Mtb FBA enzyme inhibitors, primary screen, biochemical, fluorescence, strain H37Rv | Fructose-bisphosphate aldolase (Mycobacterium tuberculosis (strain ATCC 25618 / H37Rv)), … | AID 588726, 2011 | hit rate 2.3% among 360,000 | inhibition, % at 1 µM | purified M. tuberculosis FBA, fluorescence read-out; in the data active = inhibition above about 27%;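 note: 0% = vehicle and 100% = reference inhibitor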
Yp Topo-I inh – Yersinia pestis topoisomerase I inhibitors, primary screen, biochemical, cleavage product accumulation, plate reader, single point; DNA topoisomerase I (Yersinia pestis CO92); Y. pestis Topo-I cleavage product accumulation; activity, % at 10 µM; hit rate 0.064% among 360,000; AID 504884, 2011; in the data active = activity above about 50%, passing the limit was not always enough
TcdB inh – TcdB glycohydrolase inhibitors, primary screen, biochemical, single point, plate reader | TcdB glycohydrolase enzymatic assay | hit rate 0.24% among 350,000 | inhibition, % at 9.99 µM | Toxin B (Clostridioides difficile), P18177 | AID 652162, 2013; in the data active = inhibition above about 10%
Target sequence (P18177 whole entry, looked up): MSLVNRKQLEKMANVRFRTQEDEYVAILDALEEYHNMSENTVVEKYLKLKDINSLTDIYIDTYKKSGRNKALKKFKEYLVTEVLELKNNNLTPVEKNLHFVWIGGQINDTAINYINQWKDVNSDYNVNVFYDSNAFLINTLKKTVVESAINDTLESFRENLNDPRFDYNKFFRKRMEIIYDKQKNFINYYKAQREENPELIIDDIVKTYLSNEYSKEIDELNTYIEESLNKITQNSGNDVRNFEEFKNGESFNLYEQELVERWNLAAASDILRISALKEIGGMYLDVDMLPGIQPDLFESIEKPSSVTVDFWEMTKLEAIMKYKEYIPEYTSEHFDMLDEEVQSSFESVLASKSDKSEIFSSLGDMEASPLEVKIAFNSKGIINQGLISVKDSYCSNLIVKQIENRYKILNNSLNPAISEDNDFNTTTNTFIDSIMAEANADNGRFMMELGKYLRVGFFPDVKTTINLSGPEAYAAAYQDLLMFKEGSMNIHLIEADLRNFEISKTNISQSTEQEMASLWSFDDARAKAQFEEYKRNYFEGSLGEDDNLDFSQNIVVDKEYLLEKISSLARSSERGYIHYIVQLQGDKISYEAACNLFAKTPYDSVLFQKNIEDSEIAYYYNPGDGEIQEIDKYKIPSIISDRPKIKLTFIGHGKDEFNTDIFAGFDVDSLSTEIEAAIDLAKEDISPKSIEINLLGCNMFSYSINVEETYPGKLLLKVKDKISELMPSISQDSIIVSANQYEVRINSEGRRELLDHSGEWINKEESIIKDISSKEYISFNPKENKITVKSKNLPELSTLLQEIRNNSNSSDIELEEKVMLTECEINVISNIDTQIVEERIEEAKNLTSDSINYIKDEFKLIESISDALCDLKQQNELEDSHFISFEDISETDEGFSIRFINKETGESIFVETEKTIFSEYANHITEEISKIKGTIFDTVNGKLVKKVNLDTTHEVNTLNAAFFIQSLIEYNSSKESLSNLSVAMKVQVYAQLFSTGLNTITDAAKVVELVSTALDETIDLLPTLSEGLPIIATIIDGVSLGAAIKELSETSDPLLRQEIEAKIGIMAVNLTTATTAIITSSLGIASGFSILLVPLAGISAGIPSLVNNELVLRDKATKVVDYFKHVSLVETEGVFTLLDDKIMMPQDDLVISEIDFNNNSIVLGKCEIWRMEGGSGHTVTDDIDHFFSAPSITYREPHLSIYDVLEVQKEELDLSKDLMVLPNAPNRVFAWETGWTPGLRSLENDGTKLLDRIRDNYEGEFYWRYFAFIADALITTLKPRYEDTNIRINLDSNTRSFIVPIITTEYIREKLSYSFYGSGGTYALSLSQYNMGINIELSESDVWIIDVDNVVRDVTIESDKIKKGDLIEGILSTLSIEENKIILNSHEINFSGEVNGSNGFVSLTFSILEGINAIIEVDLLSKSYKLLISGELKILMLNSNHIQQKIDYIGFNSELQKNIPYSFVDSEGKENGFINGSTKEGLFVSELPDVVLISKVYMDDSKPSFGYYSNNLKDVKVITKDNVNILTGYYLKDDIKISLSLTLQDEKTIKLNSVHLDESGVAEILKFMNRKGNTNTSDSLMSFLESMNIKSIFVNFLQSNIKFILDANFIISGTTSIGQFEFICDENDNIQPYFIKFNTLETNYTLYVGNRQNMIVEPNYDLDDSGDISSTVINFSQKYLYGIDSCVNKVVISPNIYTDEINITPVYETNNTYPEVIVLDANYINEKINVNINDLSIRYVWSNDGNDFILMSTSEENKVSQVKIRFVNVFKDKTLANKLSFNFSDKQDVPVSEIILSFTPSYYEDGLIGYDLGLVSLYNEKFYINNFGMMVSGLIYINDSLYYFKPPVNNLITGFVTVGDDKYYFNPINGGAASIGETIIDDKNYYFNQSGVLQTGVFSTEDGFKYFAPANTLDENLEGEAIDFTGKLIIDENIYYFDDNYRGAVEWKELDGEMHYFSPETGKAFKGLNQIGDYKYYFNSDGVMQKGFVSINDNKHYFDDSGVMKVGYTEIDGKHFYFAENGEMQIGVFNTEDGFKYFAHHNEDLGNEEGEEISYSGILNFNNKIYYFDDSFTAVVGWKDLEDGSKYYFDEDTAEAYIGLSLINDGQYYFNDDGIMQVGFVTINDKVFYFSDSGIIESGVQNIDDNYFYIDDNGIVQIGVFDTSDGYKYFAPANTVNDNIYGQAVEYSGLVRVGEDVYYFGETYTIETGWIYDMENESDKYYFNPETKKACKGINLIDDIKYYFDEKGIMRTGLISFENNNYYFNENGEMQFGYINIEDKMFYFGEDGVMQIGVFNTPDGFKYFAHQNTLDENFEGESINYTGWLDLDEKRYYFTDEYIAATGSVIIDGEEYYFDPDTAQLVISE
An asterisk follows results filed as active; nt = not tested or not shown; + = active, no number. In the library only some 3.2% were active in any assay of this set; here they are far more common.

SMILES	GDH-TPI inh	PrPC surface inh	FBA Mtb inh	Yp Topo-I inh	TcdB inh
Cc1c(C(=O)N2CCC(C)CC2)sc2ncnc(N(C)c3ccccc3)c12	35*	9	0	17	nt
COc1cc2c(cc1/C=C/C(=O)O)OC(C)C2 (stereo unspecified)	4	4	+	-9	0
Cc1ccc(S(=O)(=O)c2cc3ccc(O)cc3oc2=O)cc1C	0	-4	+	7	0
O=C(NCc1cccnc1)c1cc(C2CCCCN2S(=O)(=O)c2cccc3cccnc23)on1 (stereo unspecified)	3	4	2	15	10*
C[C@@H]1CN([C@H](C)CO)S(=O)(=O)c2ccc(-c3cccnc3)cc2O[C@H]1CN(C)C(=O)c1cccc(F)c1	nt	nt	nt	nt	0
C[C@@H]1CCCCO[C@H](CN(C)Cc2ccccc2)[C@@H](C)CN([C@H](C)CO)C(=O)c2cc(NC(=O)Nc3ccc4c(c3)OCO4)ccc2O1	nt	nt	nt	nt	-3
N#Cc1nc(-c2cccs2)oc1NCc1ccccc1Cl	25	5	158*	-3	nt
C[C@@H]1CN([C@@H](C)CO)C(=O)c2cc(-c3ccc(F)cc3)cnc2O[C@H]1CN(C)C(=O)c1ccccc1F	nt	nt	nt	nt	-2
Cc1cc(C)n2nc(-c3ccco3)nc2n1	4	3	124*	3	0
C[C@@H]1CCCCO[C@@H](CN(C)C(=O)C2CCCCC2)[C@H](C)CN([C@@H](C)CO)C(=O)c2cc(NC(=O)C3CCCCC3)ccc2O1	nt	nt	nt	nt	-2
Cc1cc(C(=O)Nc2cccc3c2O[C@@H](CN(C)S(=O)(=O)c2ccc(F)cc2)[C@H](C)CN([C@H](C)CO)C3=O)n(C)n1	nt	nt	nt	nt	0
N#C/C(=C(/O)CN1CCOCC1)c1nc2ccccc2s1	39*	1	9	-7	nt
CCC(=O)N(C)C[C@@H]1[C@@H](c2ccc(-c3ccccc3F)cc2)[C@H](CO)N1C(C)=O	nt	nt	nt	nt	2
CCC(=O)N1CC2(C1)[C@H](c1ccccc1)[C@@H](CO)N2S(=O)(=O)Cc1ccccc1	nt	nt	nt	nt	0
CC(=O)Nc1ccc(S(=O)(=O)Nc2cccc(-c3csc(C)n3)c2)cc1	3	5	2	-10	3
CC(C)NC(=O)N(C)C[C@H]1Oc2cc(C#Cc3ccc(F)cc3)ccc2S(=O)(=O)N([C@@H](C)CO)C[C@H]1C	nt	nt	nt	nt	0
CC(=O)N(C)C[C@H]1Oc2ncc(-c3ccccc3C)cc2C(=O)N([C@@H](C)CO)C[C@H]1C	nt	nt	nt	nt	2
CC(=O)CCC1C2C(O)C(C(C)C)C(OC(=O)/C=C/c3ccccc3)CC12C (stereo unspecified)	-6	5	-1	27	0
COc1ccc2nc(-c3ccc(N)cc3)[nH]c2c1	30	-4	+	-7	nt
COC(=O)/C(=N/Nc1ccccc1)N1CCCc2ccccc21	34*	15	-2	7	-42
COc1ccc(/C=N/N=C(\N)c2nonc2N)cc1	16	-6	0	-4	1
c1ccc(-c2ncc(-c3ccn[nH]3)s2)cc1	15	-12	139*	-5	1
COc1ccc(C2CC(=O)C3=C(C2)Nc2ccccc2NC3c2coc3ccccc3c2=O)cc1OC (stereo unspecified)	40*	7	2	-8	nt
O=[N+]([O-])c1ccc(/C=[N+](\[O-])[C@@H]2CCCC[C@@H]2/[N+]([O-])=C/c2ccc([N+](=O)[O-])o2)o1	34*	-20	-1	-3	1
COc1cc(NC(=O)CCc2nnc3ccc(N4CCC(C)CC4)nn23)cc(OC)c1	-4	-8	-1	4	10*
SMILES	GDH-TPI inh	PrPC surface inh	FBA Mtb inh	Yp Topo-I inh	TcdB inh
O=C(/C=C/NCc1cccnc1)c1ccc(Br)cc1	54*	-7	-3	10	0
CC1(C)Cc2c(sc(NC(=O)c3ccco3)c2C#N)CO1	31*	1	-1	0	nt
CCc1cc(=O)oc2c3c(cc(OCC(=O)N[C@H](C(=O)O)[C@H](C)CC)c12)OC(C)(C)CC3	17	0	+	7	-1
Oc1ccccc1C=NNC(=S)NN=Cc1ccccc1O	45*	2	-2	-8	0
O=C(NCC[C@@H]1CC[C@@H](NC(=O)C2CCOCC2)[C@H](CO)O1)c1ccc(F)cc1	nt	nt	nt	nt	-8
Cc1ccc(S(=O)(=O)n2nc(OC(=O)c3ccco3)cc2N)cc1	-4	5	-2	1	nt
C[C@@H]1CN([C@@H](C)CO)C(=O)c2cc(NC(=O)CCCN(C)C)ccc2O[C@@H]1CN(C)S(=O)(=O)c1cn(C)cn1	nt	nt	nt	nt	1
COc1ccc(S(=O)(=O)NCCC(=O)OCc2cc(=O)oc3cc(C)ccc23)cc1[N+](=O)[O-]	6	6	1	20	2
Cc1cc(N(CCCl)CCCl)ccc1C=NNC(=O)c1cccnc1	51*	-6	3	-11	1
OCCN(CCO)c1cc2c3ccccc3ccc2c2ccccc12	2	0	131*	-31	0
COC(=O)N(C)C[C@H]1OCc2ccccc2-c2c(n(C)c3ccccc23)C(=O)N([C@@H](C)CO)C[C@H]1C	nt	nt	nt	nt	0
CC(C)C[C@H](NC(=O)CCCn1nnc2ccccc2c1=O)C(=O)O	59*	2	-1	-2	-1
Cc1ccc(-c2ccc(/C=N/n3cnnc3)o2)cc1Cl	36*	-17	7	19	nt
COc1ccc2c(CC(=O)N[C@@H](Cc3ccccc3)C(=O)O)cc(=O)oc2c1C	21	1	149*	-6	1
Cn1cccc1/C=N/NC(=O)c1ccccn1	31*	-6	-1	8	0
CC(C)n1cc(C(=O)N(CC(=O)NC2CCCC2)Cc2ccccc2)cn1	8	4	-1	7	nt
CCCCCCCCC[n+]1cccc2c3ccccc3ccc21	-2	nt	26	29	nt
CC(C)NC(=O)N(C)C[C@H]1Oc2ccc(NC(=O)C3CC3)cc2CC(=O)N([C@H](C)CO)C[C@@H]1C	nt	nt	nt	nt	0
Cn1nc(-c2ccc(Cl)cc2)c2cc(C(=O)NC3CC3)sc21	20	-5	9	-6	1
N#Cc1nc(-c2ccccc2)oc1N1CCC(C(N)=O)CC1	15	11	+	6	1
CCCOc1ccc(C2C(=O)N(C3CCCCC3)CC(=O)N2CCC)cc1OC (stereo unspecified)	-11	2	31*	16	nt
Cc1cccc(S(=O)(=O)C(C#N)c2nc3ccccc3nc2N2CCCC2)c1 (stereo unspecified)	7	-6	74*	-10	nt
COc1cc(/C=C(\C#N)c2nc3ccccc3[nH]2)ccc1Oc1ccc([N+](=O)[O-])cn1	32*	-1	3	-5	1
COc1ccc(S(=O)(=O)Nc2ccc3c(c2)C(=O)N([C@H](C)CO)C[C@@H](C)[C@@H](CN(C)C)OCCCC[C@H](C)O3)cc1	nt	nt	nt	nt	0
COC(=O)c1ccc(-c2ccc(/C=N/NC(=O)Cc3nnc(N)s3)o2)cc1	37*	-26	28*	3	2
Cc1cccc(NC(=O)c2sc(NC(=O)c3ccco3)c(C#N)c2C)c1C	36*	-6	3	3	nt
O=S(=O)(Nc1ccc(Cc2ccncc2)cc1)c1ccc(Br)s1	18	20	-1	32	nt
